Compound in the assay: C#CCNC(=O)CCSSCCC(=O)NCCc1ccc(C=O)c(C=O)c1
Kind of assay: lysine labeling ratio R10:1 (500 µM / 50 µM probe), SILAC-ABPP in living cells; higher = lower intrinsic lysine reactivity toward the probe, active = 2 or less. Particulars: HeLa; probe concentrations 500 vs 50 µM. An outline of the steps:
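An alkyne-tagged lysine probe with a disulfide linker labelled living HeLa cells in PBS at room temperature at either 50 µM or 500 µM, using SILAC light and heavy cells in forward and reverse label swaps. Lysates were mixed, clicked to biotin-azide, trypsin-digested, enriched on neutravidin, DTT-released, alkylated and measured by LC-MS/MS on a TIMS-TOF Pro. Each lysine's R is the filtered median high-probe/low-probe MS1 peptide ratio, combined as the median over forward and reverse replicates, with 20 as the upper limit.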
Chain of UniProt Q15149 (Q15149 whole entry): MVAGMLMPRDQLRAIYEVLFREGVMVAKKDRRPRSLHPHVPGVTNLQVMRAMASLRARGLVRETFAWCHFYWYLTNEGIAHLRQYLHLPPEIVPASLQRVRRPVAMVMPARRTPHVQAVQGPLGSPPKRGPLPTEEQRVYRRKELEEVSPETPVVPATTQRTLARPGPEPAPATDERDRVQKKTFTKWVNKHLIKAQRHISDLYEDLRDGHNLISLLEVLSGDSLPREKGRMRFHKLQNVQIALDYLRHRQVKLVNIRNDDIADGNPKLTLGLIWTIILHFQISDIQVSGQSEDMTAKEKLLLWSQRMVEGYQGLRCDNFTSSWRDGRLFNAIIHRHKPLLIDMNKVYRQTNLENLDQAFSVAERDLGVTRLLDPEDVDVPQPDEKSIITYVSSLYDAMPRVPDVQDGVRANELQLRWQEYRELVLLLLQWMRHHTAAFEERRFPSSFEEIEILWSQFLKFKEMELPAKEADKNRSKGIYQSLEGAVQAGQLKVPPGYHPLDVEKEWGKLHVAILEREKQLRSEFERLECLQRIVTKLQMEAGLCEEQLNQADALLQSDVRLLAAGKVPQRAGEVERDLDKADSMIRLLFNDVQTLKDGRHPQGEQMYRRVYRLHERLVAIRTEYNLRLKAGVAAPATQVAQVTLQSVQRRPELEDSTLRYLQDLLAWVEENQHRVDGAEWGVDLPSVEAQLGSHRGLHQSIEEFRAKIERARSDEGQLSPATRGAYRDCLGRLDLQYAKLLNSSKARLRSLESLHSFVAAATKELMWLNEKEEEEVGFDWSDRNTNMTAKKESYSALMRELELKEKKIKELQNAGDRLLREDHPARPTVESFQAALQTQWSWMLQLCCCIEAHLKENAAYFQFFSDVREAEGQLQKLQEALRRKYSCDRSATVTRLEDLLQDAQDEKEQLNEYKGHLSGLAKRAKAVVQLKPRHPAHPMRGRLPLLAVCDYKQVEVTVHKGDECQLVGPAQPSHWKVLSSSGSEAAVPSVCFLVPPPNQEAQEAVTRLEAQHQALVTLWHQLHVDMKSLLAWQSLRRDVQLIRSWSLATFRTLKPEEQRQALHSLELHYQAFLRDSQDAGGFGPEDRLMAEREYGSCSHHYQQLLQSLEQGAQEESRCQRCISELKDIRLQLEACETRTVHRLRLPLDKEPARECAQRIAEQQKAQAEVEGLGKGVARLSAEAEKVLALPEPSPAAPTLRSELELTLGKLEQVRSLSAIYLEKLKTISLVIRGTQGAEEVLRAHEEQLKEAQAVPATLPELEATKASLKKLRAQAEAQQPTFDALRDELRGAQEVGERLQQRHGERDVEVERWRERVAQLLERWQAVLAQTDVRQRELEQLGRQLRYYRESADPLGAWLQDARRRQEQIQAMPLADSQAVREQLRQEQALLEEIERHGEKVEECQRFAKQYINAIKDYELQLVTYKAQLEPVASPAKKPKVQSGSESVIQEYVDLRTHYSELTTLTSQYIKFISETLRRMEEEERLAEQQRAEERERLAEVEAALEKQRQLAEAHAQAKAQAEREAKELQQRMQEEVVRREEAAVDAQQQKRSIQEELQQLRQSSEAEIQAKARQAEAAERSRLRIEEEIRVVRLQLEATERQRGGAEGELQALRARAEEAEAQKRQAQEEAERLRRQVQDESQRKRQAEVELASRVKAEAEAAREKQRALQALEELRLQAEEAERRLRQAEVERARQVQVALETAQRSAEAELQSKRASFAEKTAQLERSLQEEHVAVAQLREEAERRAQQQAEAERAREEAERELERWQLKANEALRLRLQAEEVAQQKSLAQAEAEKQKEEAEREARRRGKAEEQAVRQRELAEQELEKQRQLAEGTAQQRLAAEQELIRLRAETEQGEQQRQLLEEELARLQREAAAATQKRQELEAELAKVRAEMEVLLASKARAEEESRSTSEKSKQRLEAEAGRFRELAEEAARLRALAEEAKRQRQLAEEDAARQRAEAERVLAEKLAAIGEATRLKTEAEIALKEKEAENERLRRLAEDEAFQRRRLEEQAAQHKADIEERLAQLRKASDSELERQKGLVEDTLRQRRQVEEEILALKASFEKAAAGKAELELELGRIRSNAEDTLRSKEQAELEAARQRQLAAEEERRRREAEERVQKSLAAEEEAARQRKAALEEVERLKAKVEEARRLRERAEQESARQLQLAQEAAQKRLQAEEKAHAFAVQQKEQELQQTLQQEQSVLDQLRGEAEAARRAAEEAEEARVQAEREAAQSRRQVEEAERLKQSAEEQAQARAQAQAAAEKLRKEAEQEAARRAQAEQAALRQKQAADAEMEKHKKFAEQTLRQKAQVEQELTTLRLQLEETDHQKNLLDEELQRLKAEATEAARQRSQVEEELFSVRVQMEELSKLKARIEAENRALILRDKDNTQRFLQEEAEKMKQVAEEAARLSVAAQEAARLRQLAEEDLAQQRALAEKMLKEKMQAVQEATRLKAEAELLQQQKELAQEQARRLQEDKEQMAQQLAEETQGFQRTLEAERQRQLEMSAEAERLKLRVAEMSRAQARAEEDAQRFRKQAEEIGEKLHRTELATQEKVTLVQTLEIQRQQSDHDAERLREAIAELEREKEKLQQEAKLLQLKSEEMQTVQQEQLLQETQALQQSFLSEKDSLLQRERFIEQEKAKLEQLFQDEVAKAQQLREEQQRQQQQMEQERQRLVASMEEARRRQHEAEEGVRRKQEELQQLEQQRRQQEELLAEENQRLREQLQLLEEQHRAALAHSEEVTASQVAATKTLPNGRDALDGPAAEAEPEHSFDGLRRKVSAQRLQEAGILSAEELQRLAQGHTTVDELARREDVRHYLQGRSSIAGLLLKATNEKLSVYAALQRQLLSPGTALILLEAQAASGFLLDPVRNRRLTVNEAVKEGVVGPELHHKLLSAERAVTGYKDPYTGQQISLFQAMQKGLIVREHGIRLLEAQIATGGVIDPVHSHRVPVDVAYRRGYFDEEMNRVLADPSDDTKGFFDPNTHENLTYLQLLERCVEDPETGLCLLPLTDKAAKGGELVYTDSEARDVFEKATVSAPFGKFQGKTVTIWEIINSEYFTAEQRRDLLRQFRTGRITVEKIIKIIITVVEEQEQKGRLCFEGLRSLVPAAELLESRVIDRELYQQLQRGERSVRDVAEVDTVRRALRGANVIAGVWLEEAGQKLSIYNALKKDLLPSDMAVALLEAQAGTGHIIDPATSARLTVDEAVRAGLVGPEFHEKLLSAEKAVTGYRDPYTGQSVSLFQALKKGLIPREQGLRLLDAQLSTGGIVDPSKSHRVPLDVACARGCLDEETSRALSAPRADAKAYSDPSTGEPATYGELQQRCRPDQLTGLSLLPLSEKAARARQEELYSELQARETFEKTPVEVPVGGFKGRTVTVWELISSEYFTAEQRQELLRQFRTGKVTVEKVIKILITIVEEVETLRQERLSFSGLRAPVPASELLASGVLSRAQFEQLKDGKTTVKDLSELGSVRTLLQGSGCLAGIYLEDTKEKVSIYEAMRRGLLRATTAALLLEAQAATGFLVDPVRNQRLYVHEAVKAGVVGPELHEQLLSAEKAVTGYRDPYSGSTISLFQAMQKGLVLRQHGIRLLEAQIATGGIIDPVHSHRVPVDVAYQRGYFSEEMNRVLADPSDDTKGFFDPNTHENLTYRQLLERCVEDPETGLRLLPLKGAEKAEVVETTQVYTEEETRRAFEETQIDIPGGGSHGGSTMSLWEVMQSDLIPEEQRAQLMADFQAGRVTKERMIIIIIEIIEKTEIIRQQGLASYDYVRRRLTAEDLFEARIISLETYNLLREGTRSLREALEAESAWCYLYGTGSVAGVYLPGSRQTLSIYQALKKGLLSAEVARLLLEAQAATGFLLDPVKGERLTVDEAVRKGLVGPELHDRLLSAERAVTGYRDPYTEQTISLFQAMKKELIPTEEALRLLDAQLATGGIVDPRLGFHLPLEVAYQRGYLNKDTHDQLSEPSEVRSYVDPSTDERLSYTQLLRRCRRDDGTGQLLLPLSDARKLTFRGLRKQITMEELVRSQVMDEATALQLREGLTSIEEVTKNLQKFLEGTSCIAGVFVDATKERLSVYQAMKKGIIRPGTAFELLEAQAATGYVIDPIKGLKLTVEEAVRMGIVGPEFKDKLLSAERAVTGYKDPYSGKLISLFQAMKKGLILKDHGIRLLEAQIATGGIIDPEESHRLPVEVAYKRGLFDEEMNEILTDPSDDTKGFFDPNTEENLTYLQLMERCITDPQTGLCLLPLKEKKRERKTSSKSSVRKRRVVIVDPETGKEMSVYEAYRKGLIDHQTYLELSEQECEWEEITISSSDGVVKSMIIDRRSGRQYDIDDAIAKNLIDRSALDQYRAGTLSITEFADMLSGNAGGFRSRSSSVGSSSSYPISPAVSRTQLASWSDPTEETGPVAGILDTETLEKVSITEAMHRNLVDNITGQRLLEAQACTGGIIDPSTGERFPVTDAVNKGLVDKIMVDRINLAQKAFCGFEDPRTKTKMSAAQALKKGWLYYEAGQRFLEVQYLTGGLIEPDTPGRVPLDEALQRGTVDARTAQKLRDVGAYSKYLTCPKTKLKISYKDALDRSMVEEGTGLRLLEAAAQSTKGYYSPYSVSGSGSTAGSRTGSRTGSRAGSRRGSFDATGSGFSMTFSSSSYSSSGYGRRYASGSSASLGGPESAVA
Chain of UniProt O75390 (O75390 whole entry): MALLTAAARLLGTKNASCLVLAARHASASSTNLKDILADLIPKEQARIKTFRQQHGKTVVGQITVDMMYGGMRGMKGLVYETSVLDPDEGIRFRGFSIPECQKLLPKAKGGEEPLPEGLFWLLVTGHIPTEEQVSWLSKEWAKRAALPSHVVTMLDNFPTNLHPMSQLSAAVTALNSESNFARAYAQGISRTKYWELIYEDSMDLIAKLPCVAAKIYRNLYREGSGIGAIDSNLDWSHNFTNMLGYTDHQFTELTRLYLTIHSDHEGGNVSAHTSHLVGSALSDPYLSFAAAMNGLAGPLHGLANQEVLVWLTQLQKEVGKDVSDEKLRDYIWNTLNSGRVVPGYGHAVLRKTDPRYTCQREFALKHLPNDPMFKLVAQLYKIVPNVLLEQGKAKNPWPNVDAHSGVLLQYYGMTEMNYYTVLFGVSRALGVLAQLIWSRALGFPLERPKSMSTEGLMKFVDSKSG
Turning to “PCBP2 (lysine site: K309) (UniProt Q15366)”, the “lysine labeling ratio R10:1” value is 3.28 (inactive).

Take “TM9SF2 (lysine site: K495) (UniProt Q99805)”: the “lysine labeling ratio R10:1” value is 4.38 (inactive).

With “SURF4 (lysine site: K139) (UniProt O15260)”, the “lysine labeling ratio R10:1” value is 3.69 (inactive).

Turning to “HSPB1 (lysine site: K123) (UniProt P04792)”, the “lysine labeling ratio R10:1” value was 2.35 (inactive).

As to “CCT8 (lysine site: K37) (UniProt P50990)”, the “lysine labeling ratio R10:1” value is 1.6 (active).

Turning to “IGF2R (lysine site: K808) (UniProt P11717)”, the “lysine labeling ratio R10:1” value was 5.23 (inactive).

Consider “LAMA5 (lysine site: K1940) (UniProt O15230)”, for which the “lysine labeling ratio R10:1” value is 1.65 (active).

CS (lysine site: K43) (UniProt O75390): the “lysine labeling ratio R10:1” value is 4.66 (inactive).

In the case of “MISP (lysine site: K540) (UniProt Q8IVT2)”, the “lysine labeling ratio R10:1” value was 1 (active).

Take “CCT3 (lysine site: K249) (UniProt P49368)”: the “lysine labeling ratio R10:1” value was 1.76 (active).

Consider UniProt Q15149 (lysine site: K4480), for which the “lysine labeling ratio R10:1” value is 1.74 (active).

On to UniProt Q12884 (lysine site: K258), for which the “lysine labeling ratio R10:1” value was 3.81 (inactive).

With UniProt P25705 (lysine site: K230), the “lysine labeling ratio R10:1” value is 2.24 (inactive).

For the target UniProt P62269 (lysine site: K106), the “lysine labeling ratio R10:1” value was 1.85 (active).

For “CD55 (lysine site: K110) (UniProt P08174)”, the “lysine labeling ratio R10:1” value is 2.89 (inactive).

Turning to “HSPD1 (lysine site: K364) (UniProt P10809)”, the “lysine labeling ratio R10:1” value is 2.45 (inactive).

On to SFN (lysine site: K49) (UniProt P31947), for which the “lysine labeling ratio R10:1” value was 5.33 (inactive).

Regarding “DDR1 (lysine site: K112) (UniProt Q08345)”, the “lysine labeling ratio R10:1” value is 2.03 (inactive).

As for “TFRC (lysine site: K673) (UniProt P02786)”, the “lysine labeling ratio R10:1” value was 3 (inactive).

“ORMDL3 (lysine site: K79) (UniProt Q8N138)”: the “lysine labeling ratio R10:1” value was 5.16 (inactive).

On to “MYO1C (lysine site: K781) (UniProt O00159)”, for which the “lysine labeling ratio R10:1” value is 1.34 (active).

Regarding “EPHA2 (lysine site: K441) (UniProt P29317)”, the “lysine labeling ratio R10:1” value is 7.45 (inactive).

“PSMA4 (lysine site: K210) (UniProt P25789)”: the “lysine labeling ratio R10:1” value was 1.69 (active).

With “HNRNPM (lysine site: K48) (UniProt P52272)”, the “lysine labeling ratio R10:1” value is 4.62 (inactive).

In the case of UniProt Q15149 (lysine site: K810), the “lysine labeling ratio R10:1” value is 2.16 (inactive).

Regarding “SEMA3C (lysine site: K547) (UniProt Q99985)”, the “lysine labeling ratio R10:1” value was 2.69 (inactive).

“TGFBR3 (lysine site: K672) (UniProt Q03167)”: the “lysine labeling ratio R10:1” value was 0.83 (active).

For the target “PLS3 (lysine site: K335) (UniProt P13797)”, the “lysine labeling ratio R10:1” value is 0.765 (active).

For the target “PSMD7 (lysine site: K180) (UniProt P51665)”, the “lysine labeling ratio R10:1” value is 2.86 (inactive).

For “ROBO1 (lysine site: K733) (UniProt Q9Y6N7)”, the “lysine labeling ratio R10:1” value is 5.78 (inactive).

Regarding “ROBO1 (lysine site: K297) (UniProt Q9Y6N7)”, the “lysine labeling ratio R10:1” value is 3.3 (inactive).

As to “PDCD6IP (lysine site: K48) (UniProt Q8WUM4)”, the “lysine labeling ratio R10:1” value is 2.93 (inactive).

As for “FLNA (lysine site: K2473) (UniProt P21333)”, the “lysine labeling ratio R10:1” value was 3.58 (inactive).

Consider “FLNB (lysine site: K409) (UniProt O75369)”, for which the “lysine labeling ratio R10:1” value was 2.05 (inactive).

With “ENO1 (lysine site: K420) (UniProt P06733)”, the “lysine labeling ratio R10:1” value was 2.65 (inactive).

As to “VIM (lysine site: K373) (UniProt P08670)”, the “lysine labeling ratio R10:1” value was 7.19 (inactive).

On to “FRAS1 (lysine site: K380) (UniProt Q86XX4)”, for which the “lysine labeling ratio R10:1” value was 2.25 (inactive).

As for “EZR (lysine site: K162) (UniProt P15311)”, the “lysine labeling ratio R10:1” value is 0.7 (active).

Turning to “RCC2 (lysine site: K124) (UniProt Q9P258)”, the “lysine labeling ratio R10:1” value is 1.8 (active).

As for “APP (lysine site: K521) (UniProt P05067)”, the “lysine labeling ratio R10:1” value is 5.65 (inactive).
